Test results: PubChem BioAssay AID709 (SRMLSC, 2007)
Among all 65,000 compounds or so, about 3,600 (5.5%) were called active. What follows is part of a selection rich in actives, with near analogues and random picks from the rest. Values without a mark were called inactive.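 The calls were made as follows: active = at 10 µM, mean starting fluorescence two-fold or more over control wells; inactive = the rest.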

Assay: intrinsic fluorescence of library compounds, ex339/em460 – biochemical, MLSMR library, data from DPM-DC assay, artefact control, profiling panel (AID 709);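 also: signal is the first read of a kinetic run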
Details: compound autofluorescence, ex339/em460 nm, NADH buffer; at 10 µM; stronger effect = higher value; 1 = no-compound wells, NADH background

Structure (SMILES)	fluorescence fold increase
CC1CCN(c2oc(-c3ccccc3F)nc2C#N)CC1	2.45 (active)
COC(=O)c1cn(CC(=O)NCc2cccs2)c2ccccc12	1.12
COc1ccc2[nH]c3ccc(OC)cc3c2c1	1.46
CCOc1ccccc1NC(=O)c1cc(S(=O)(=O)N2CCC3(CC2)OCCO3)ccc1F	1.05
Cc1ccc(C(CC(=O)O)Nc2nc(N3CCCCC3)nc(N3CCCCC3)n2)cc1 (configuration not stated)	1.14
CCOC(=O)c1[nH]c2ccc(OC)cc2c1NC(=O)CCN1CCN(Cc2ccccc2)CC1	2.37 (active)
O=C(NCc1cccs1)c1ccc2c(c1)ncn2C1CCCC1	1.03
CCCC(=O)N(CCc1ccccc1)Cc1nc2ccccc2c(=O)[nH]1	1.13
CCCCNC(=O)c1c[nH]c2ccc(S(=O)(=O)Nc3ccc(OCC)cc3)cc2c1=O	1.15
COc1ccc(Nc2oc(-c3ccccc3Cl)nc2C#N)cc1	2.11 (active)
Cc1ccc(S(=O)(=O)Nc2ccc3ncccc3c2)cc1	1.18
N/C(=N\c1nc2ccccc2o1)NC(=O)C(Cc1ccccc1)N1C(=O)c2ccccc2C1=O (configuration not stated)	1.09
CC(=NCC1CCCO1)c1c(O)[nH]c(=O)[nH]c1=O (configuration not stated)	1.14
CC(C)CNC(=O)C1CCCN(S(=O)(=O)c2ccc(-n3cnnn3)cc2)C1 (configuration not stated)	1.07
CCOC(=O)C1=C(C)N=c2s/c(=C\C(=O)OC)c(=O)n2C1c1ccc(OC)cc1 (configuration not stated)	1.08
Cc1nc(SCC(=O)Nc2cc(C)on2)c2c(C)c(C)sc2n1	1.11
Cc1nn2c3ccccc3nc2n(C)c1=O	0.93
Cc1ccc(S(=O)(=O)C(C#N)c2nc3ccccc3nc2N2CCCC2)cc1C (configuration not stated)	2.44 (active)
COc1cc(NS(=O)(=O)c2ccccc2)ccc1-n1nc(C)cc1C	1.12
Cc1cc(C)c2cc(CN(Cc3cccs3)Cc3nnnn3CC3CCCO3)c(=O)[nH]c2c1 (configuration not stated)	1.16
CCOC(=O)CN1C(=O)C(O)(CC(=O)c2ccccn2)c2ccccc21 (configuration not stated)	1.04
C=C(C)Cn1c(SCC(=O)NCc2ccco2)nc2sc3c(c2c1=O)CCC3	1.09
Cn1c(=O)[nH]c(=O)c2c1nc(Br)n2CCCCSc1nc2ccccc2o1	1.1
COc1ccc(N2C(=O)CCC(C(=O)Nc3ccccn3)C2c2ccc(OC)c(OC)c2)cc1 (configuration not stated)	0.92
CCCCc1nccn1CCn1ccnc1CCCC	1.03
CC1=C(C(=O)Nc2ccc(Cl)cc2)C(c2ccco2)NC(=O)N1 (configuration not stated)	1.1

Structure (SMILES)	fluorescence fold increase
Cc1nc(Nc2ccc3c(c2)OCCO3)c2nnn(Cc3ccccc3Cl)c2n1	2.39 (active)
CCOC(=O)c1c(NC(=O)c2cccs2)sc(C)c1C	1.74
C#CCNc1nc(C(C)C)nc2c1nnn2Cc1ccccc1F	1.04
COc1cccc(-n2cc(C(=O)O)c3ccccc3c2=O)c1	1.36
COc1ccc(-c2cc(C(=O)NC(C(=O)O)C(C)C)c(C)o2)cc1OC (configuration not stated)	1.05
Fc1ccc2[nH]c3c(N4CCN(Cc5ccc6c(c5)OCO6)CC4)ncnc3c2c1	1.38
CCOc1ccc(NC(=O)CCS(=O)(=O)c2cccc3nsnc23)cc1	1.08
CCOC(=O)N1CCC(NC(=O)CN2C(=O)COc3ccc(C(C)(C)C)cc32)CC1	1.02
O=C(Nc1cccc(NC(=O)N2CCN(c3ccccc3)CC2)c1)N1CCN(c2ccccc2)CC1	1.06
COc1cccc(-c2cc3nc4c(c(N5CCC6(CC5)OCCO6)n3n2)CCCC4)c1	1.74
CC(=O)NC(Cc1ccc(F)cc1)C(=O)O (configuration not stated)	1.02
O=S(=O)(O)CCN1CCOCC1	1.15
O=C(NCCCN1CCCCCC1)C1CC(=O)N(C2CCCC2)C1 (configuration not stated)	1.16
CC(=O)c1cccc(NC(=O)c2ccncc2)c1	1.03
Cc1cccc(Cn2c(SCCO)nc3c2c(=O)n(C)c(=O)n3C)c1	0.95
Cc1noc(COc2ccccc2OCC(O)CNC(C)(C)C)n1 (configuration not stated)	1.04
FC(F)(F)c1cc(-c2ccco2)nc(N2CCOCC2)n1	1.11
Cc1ccc(S(=O)(=O)NCC(=O)N(CC(=O)NC2CCCCC2)Cc2ccco2)cc1	1
CN1CCN(S(=O)(=O)c2ccc3[nH]cc(C(=O)O)c(=O)c3c2)CC1	2.17 (active)
Cc1ccc(-n2nc3c(c2NC(=O)CCC2CCCCC2)CS(=O)C3)cc1 (configuration not stated)	1.14
NC(=O)COc1ccc2c3c(c(=O)oc2c1)CCCCC3	3.71 (active)
Cc1ccnc(N2CCN(C(=O)CSc3nc4ccccc4nc3N3CCCCC3)CC2)c1	1.18
O=c1c(-c2ccccc2)coc2c(CN3CCOCC3)c(O)ccc12	2.45 (active)
C/C(O)=C\c1nc(=O)c2c(C)cc(C)nc2n1-c1ccccc1	1.08
O=c1[nH]c(=O)n(Cc2ccco2)c2c1C(C(F)(F)F)(C(F)(F)F)N=C(c1ccco1)N2	1.16
Cn1c(=O)oc2cc(S(=O)(=O)N3CCC(C(=O)Nc4ccc(OC(F)(F)F)cc4)CC3)ccc21	0.99

Structure (SMILES)	fluorescence fold increase
COc1ccc(OC)c(CNC(=O)CCc2nc(-c3cccs3)no2)c1	1.09
CCCC(=O)Nc1ccc2c(c1)nc1n2CCSC1	1.21
COCCn1c(=O)[nH]c2cc(C(=O)NCc3cccnc3)ccc2c1=O	1.48
Cc1nn2c3cc(N4CCOCC4)ccc3nc2c2ccccc12	1.11
Cc1cccc(N)c1SC1CCCCC1O (configuration not stated)	1.03
CCOC(=O)c1cn(CC(=O)Nc2ccc(C(C)C)cc2)nn1	1.16
CN(C(=O)c1ccccn1)c1nnc(-c2ccccn2)s1	3.72 (active)
O=C1C=C(NCCNc2c(F)c(F)c(CO)c(F)c2F)CCC1	1.14
CCCS(=O)(=O)N1CCCC(C(=O)N2CCN(c3ccccc3)CC2)C1 (configuration not stated)	1.11
CCOc1ccc2[nH]c(=O)c(CN(Cc3nnnn3Cc3ccccc3)CC3CCCO3)cc2c1 (configuration not stated)	2.24 (active)
COCCNc1nc(-n2nc(C)cc2C)nc2sc3c(c12)CCCC3	3.57 (active)
CC1(C)CC(=O)c2cc(OCC(=O)NCC3CCCO3)ccc2O1 (configuration not stated)	5.06 (active)
COc1ccc(-c2cc3ccc(OCc4nn[nH]n4)cc3oc2=O)cc1	3.01 (active)
CC(C)CCNC(=O)C1CCCN(S(=O)(=O)c2ccc(F)cc2)C1 (configuration not stated)	1.06
CCOC(=O)c1ccc(COC(=O)c2cc(=O)[nH]c3ccccc23)o1	2.1 (active)
COc1ccc(-c2nc(CS(=O)CC(=O)NCc3ccccn3)c(C)o2)cc1 (configuration not stated)	1
Cc1ccc(S(=O)(=O)NC(C)C(=O)Nc2ccccc2C(=O)N2CCCC2)cc1 (configuration not stated)	1.1
CCc1c(O)nc(SCC(=O)N2CCCCC2)n(-c2ccccc2C)c1=O	1.04
CCCc1nc(-c2ccccc2O)n(-c2ccccc2)n1	1.12
CCOC(=O)c1cnc(-n2nc(C)cc2C)nc1-n1nc(C)cc1C	1.13
O=C(CCc1ccccc1)Nc1cccc(-c2nnc(-c3ccco3)o2)c1	1.31
O=C(NCc1ccco1)c1cccn2c(=O)c3cc(Br)ccc3nc12	2.53 (active)
CSCCC(NC(N)=O)C(=O)N(C)CC(=O)Nc1ccc(C)cc1 (configuration not stated)	0.91
COc1cc(C2C(C#N)=C(N)Oc3n[nH]c(-c4ccccn4)c32)cc(OC)c1OC (configuration not stated)	1.09
O=C1C2(c3ccccc3)CN(CCCO)CC1(c1ccccc1)CN(CCCO)C2	1
Cc1cc(N2CCCC2)n2nc(C)c(-c3ccccc3)c2n1	1.68

Structure (SMILES)	fluorescence fold increase
C=CCSc1nc2c(c(=O)[nH]1)C(C(C)C)C(C#N)=C(N)O2 (configuration not stated)	1.06
CCOc1ccccc1-n1c(SCC(=O)N2CCCC2)nnc1-c1ccoc1C	1.07
C[N+](C)(C)CCNC(=O)c1c(O)c2c([nH]c1=O)CCCC2	1.18
O=c1[nH]nc(Cc2ccccn2)c2ccccc12	1.07
COC(=O)c1[nH]c2ccccc2c1NC(=O)CN1CCCc2ccccc21	1.14
Cc1c(C(=O)N2CCOCC2)[nH]c2ccc(OCc3ccccc3)cc12	1.13
O=C(Cn1nnc(-c2ccc3c(c2)OCO3)n1)NCc1ccco1	1.15
COc1ccccc1N1CCN(Cc2ccc(OC)c3ccccc23)CC1	1.12
CN(c1ccccc1)c1ccc(/C=c2\s/c(=C(/C#N)C(=O)C(C)(C)C)n(Cc3ccco3)c2=O)cc1	0.95
COC(=O)c1sc(NC(=O)c2ccc(OC)cc2OC)nc1C	2.06 (active)
Cc1cc(C)n2nc(C(=O)Oc3ccc4c(c3)OCO4)nc2n1	1.15
Cc1cc(NC(=O)c2cnn3cccnc23)n(-c2ccccc2)n1	1.13
COc1cccc(C(=O)c2cc3ccc(O)cc3oc2=O)c1	1.05
Cc1cc(C(=O)O)c(S(C)(=O)=O)s1	1.04
CC(C)OC(=O)C(C#N)c1nc2ccccc2nc1N1CCN(Cc2ccccc2)CC1 (configuration not stated)	1.82
O=P(O)(CP(=O)(c1ccccc1)c1ccccc1)c1ccccc1	1.13
N#Cc1c(N)n(CCOC(=O)c2ccc(Cl)cc2)c2nc3ccccc3nc12	2.28 (active)
O=C(Nc1nccs1)C1CCCN1S(=O)(=O)c1cccc2cccnc12 (configuration not stated)	1
CCOC(=O)C1CCN(C(=O)Cn2cc(C#N)c3ccccc32)CC1	1.19
COc1ccccc1C1/C(=C(/O)c2ccc(OC(C)C)cc2)C(=O)C(=O)N1c1cc(C)on1 (configuration not stated)	1.06
CCOC(=O)C1CCCCN1Cc1ccc(OC)c(OC)c1OC (configuration not stated)	1.06
C[N+]1(CCNC(=O)/C=N/O)CCCCC1	1.1
Cc1ccc2c(c1)N(C(=O)CCC(=O)N1CCc3ccccc3C1)CCO2	1.17
NC(=O)C1CCN(C2OC(=O)c3ccccc32)CC1 (configuration not stated)	1.08
